# Screening results (PubChem BioAssay)
# A selection: hits, their analogues and other compounds. The true share with any hit is near 3.8%.
# tim10-1 inh = tim10-1 yeast growth inhibition. S. cerevisiae tim10-1 ts strain growth, BacTiter-Glo, 24 h. inhibition, % at 20 µM. hit rate 2.2% among 330,000. AID 463190;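 active means inhibition of at least 40%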;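 further: mutant grown at 25 °C; 0% = DMSO wells with yeast and 100% = wells holding no yeast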
# tim23-1 inh = tim23-1 yeast growth inhibition; S. cerevisiae tim23-1 growth, BacTiter-Glo luminescence, 24 h; inhibition, % at 20 µM; hit rate 1.3% among 330,000; AID 463212;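 active means growth inhibition of the mutant yeast at or above 50%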;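 further: temperature-sensitive mutant grown at 25 °C; plate controls were DMSO-treated mutant yeast for no effect and medium wells lacking yeast for full effect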
# TIM10 inh = inhibits growth of TIM10 yeast strain. hit rate 1.4% among 330,000. S. cerevisiae TIM10 strain growth, BacTiter-Glo luminescence, 24 h. inhibition, % at 10 µM;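 active means inhibition of 40% or more at the single tested concentration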;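 further: wild-type TIM10 isogenic control strain grown at permissive 25 °C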
# NALP3 yeast inh = blocks the NALP3 inflammasome reconstituted in yeast | Yeast reconstituted NLRP3/ASC/caspase-1, beta-gal luminescence, 24 h | hit rate 0.39% among 330,000 | inhibition, % at 10 µM;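 active means inhibition of 50% or more; inactive means inhibition below 50%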;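 further: plate controls were induced DMSO wells for no effect and uninduced yeast grown without galactose for full effect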
# Yeast superoxide = yeast age-related superoxide inhibition as caloric restriction mimetic. S. cerevisiae aged cells, superoxide DHE fluorescence; hits give low values. superoxide response (% of plate mean), % at 10 µM. hit rate 0.18% among 330,000. AID 2690;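 active means superoxide response under a set limit, about three screen SD below normal, cut at about 65% in these data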;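 further: yeast aged for seven days with compound at 30 °C before DHE staining; 100% = average MFI of all compound-treated wells on the plate with controls excluded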
# TIM10 conf = TIM10 yeast growth inhibition, confirmed; shares compounds with TIM10 inh; S. cerevisiae tim10 strain growth, BacTiter-Glo luminescence, 24 h; inhibition, % at 10 µM; hit rate 63% among 4,600;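 active means inhibition of yeast growth at or above a set limit in either of two replicates at 10 µM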;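 further: this counterscreen used the strain with wild-type TIM10; 0% = yeast with DMSO and 100% = medium wells lacking yeast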
# An asterisk follows results filed as active; / = no result shown.
SMILES,tim10-1 inh,tim23-1 inh,TIM10 inh,NALP3 yeast inh,Yeast superoxide,TIM10 conf
Cc1cc(C)n(-c2nc(NCCO)c3c4c(sc3n2)CCCC4)n1,36,49,25,1,128,/
Cc1ccccc1CN(C)CC(=O)Nc1c(C)cccc1C(C)C,8,44,19,30,93,/
CC(Oc1ccc([N+](=O)[O-])cc1)C(=O)NCCCN1CCOCC1 (stereo unspecified),1,-3,-2,10,101,/
O=C(Nc1cccc(NC(=O)c2cccs2)c1)c1ccc([N+](=O)[O-])o1,35,33,56*,1,127,62*
O=C(Nc1ccc2c(c1)oc1ccccc12)c1ccc2c(c1)OCO2,3,8,40*,12,104,12
CC(C)(C)n1nnnc1C(c1cccs1)N(Cc1ccc(Cl)cc1)CC1CCCO1 (stereo unspecified),35,41,41*,3,98,-19
Cc1cc(C(=O)CN2C(=O)C3CC=CCC3C2=O)c(C)n1-c1ccccc1 (stereo unspecified),26,39,43*,11,100,7
COc1ccc(/C=N/Nc2nc(-c3cccnc3)nc3ccccc23)cc1OC,26,42,17,-7,100,/
CCOc1ccccc1NC(=S)NC1CC2CCC1C2 (stereo unspecified),37,33,16,13,133,/
Cc1c(C(=O)OC2CCCCC2)[nH]c2c1C(=O)CC(C)(C)C2,-7,21,96*,36,92,-7
CCOc1ccc(S(=O)(=O)N2CCC(C(=O)OC(C)C(=O)N3CCOCC3)CC2)cc1 (stereo unspecified),12,1,4,-1,101,/
O=C(NNC(=S)NC(=O)c1ccccc1[N+](=O)[O-])c1ccccc1[N+](=O)[O-],5,1,16,16,124,/
CSc1ccc(C(=O)C2CCCN(C(=O)c3ccc4c(c3)no[n+]4[O-])C2)cc1 (stereo unspecified),24,49,46*,9,82,35*
CC(C)(C)c1ccc(/C=C(\c2nc3ccccc3[nH]2)S(=O)(=O)c2ccccc2)cc1,26,46,47*,27,103,33*
O=C(c1ccc(CS(=O)Cc2ccc(Cl)cc2)o1)N1CCN(c2ccc(F)cc2)CC1 (stereo unspecified),30,18,7,0,86,/
COc1ccc2nc(COC(=O)c3cccs3)c(C(C)=O)[n+]([O-])c2c1,2,3,-9,17,83,/
COc1ccc(/C=C(/C(=O)Nc2ccccc2C(=O)N2CCCC2)c2ccccc2)cc1,34,30,43*,-6,100,28
COc1ccc(C(=O)NC(=S)NC(C)C)cc1Br,-4,40,18,15,86,/
CCOC(=O)NC(=S)Nc1ccc(C(C)(C)C)cc1Br,38,45,50*,21,105,39*
O=c1[nH]c(NNC(=S)NC2CCCCC2)nc2c1C1(CCCC1)Cc1ccccc1-2,29,40,41*,1,110,32*
CCCN(C(=O)Cn1ncc2c(=O)oc3ccccc3c21)c1cccc(C)c1,33,31,41*,-7,112,16
c1ccc2c(c1)NC1(CCCCCC1)n1c-2nc2ccccc21,3,46,42*,41,112,27
Cc1ccc(C(=O)Nc2cc([N+](=O)[O-])ccc2C)cc1,11,2,7,13,102,/
Cc1cc(C)c(C#N)c(SCc2ccc(F)cc2)n1,15,12,20,19,100,/
CCOC(=O)c1cnc2c(ccc3ccccc32)c1NCCO,38,49,61*,30,99,69*
SMILES,tim10-1 inh,tim23-1 inh,TIM10 inh,NALP3 yeast inh,Yeast superoxide,TIM10 conf
N/C(=N\OC(=O)c1ccc2ccccc2c1)c1ccccn1,36,13,45*,5,144,51*
Cc1ccc(S(=O)(=O)N(C)CC(=O)Nc2ccccc2N2CCCC2)cc1,32,43,18,14,119,/
CCCc1ccc2oc(C(=O)N3CCNC(=O)C3CC(=O)OC)c(C)c2c1 (stereo unspecified),5,-2,-1,4,100,/
Cc1cc(C)n(-c2nc(NC(C)(C)C)nc(NC(C)(C)C)n2)n1,35,42,45*,-15,96,43*
CN(C1CCCCC1)S(=O)(=O)c1ccc(NC(=S)NC(=O)c2cccs2)cc1,33,38,51*,14,119,36*
Cc1nc2ccc(NC(=O)c3ccc([N+](=O)[O-])cc3[N+](=O)[O-])cc2s1,38,40,42*,5,106,28
COc1ccc(C(=O)/C=C/C(=O)N(Cc2ccc(F)cc2)C(C(=O)NC2CCCCC2)c2ccncc2)c(O)c1 (stereo unspecified),32,38,44*,13,115,0
COc1ccc(N2C(=O)CC(Sc3nc(C)cc(C)c3C#N)C2=O)cc1 (stereo unspecified),30,31,42*,5,94,28*
Cc1csc(NC(=O)c2cc3c(s2)CCCC3)n1,36,50,36,11,118,/
CCCCCCCCCCOC(=O)Cn1c(COc2cccc(C)c2)[n+](C)c2ccccc21,28,7,51*,24,112,34*
O=[N+]([O-])c1cc(Br)cc(/C=N/n2cnnc2)c1O,-8,17,9,33,120,/
CCOC(=O)C1=C(C)NC2=C(C(=O)c3ccccc32)C1c1ccc([N+](=O)[O-])o1 (stereo unspecified),31,48,49*,22,108,40*
CCCCOc1ccc(-c2[nH]ncc2C=O)cc1,26,38,31,20,103,/
CCN1C(=O)/C(=C/c2ccc(C)s2)NC1=S,36,30,41*,-4,75,-18
Cc1ccccc1C(=O)N1CCC(n2nccc2NC(=O)CCOc2ccccc2)CC1,-7,-12,-6,0,94,/
O=C(CNC(=O)c1ccc(Cl)cc1)NC(CO)c1ccccc1 (stereo unspecified),-10,10,12,8,86,/
O=C(/C=C/c1ccc(O)c(O)c1)c1ccccc1O,33,27,42*,14,106,11
CCCCN1CC(=O)N2[C@H]3c4cc(C)ccc4OC[C@@H]3[C@H](C(=O)OCC)[C@]2(C)C1=O,-5,-3,0,11,102,/
O=C(CSCc1ccc(Cl)cc1)Nc1ccc(S(=O)(=O)N2CCCCCC2)cc1,35,40,41*,14,99,-23
COc1ccc(-c2nc(C#N)c(N3CCc4ccccc4C3)o2)cc1OC,21,31,13,19,106,/
COCc1cc(C)nc(SCC(=O)Nc2ccc3c(c2)n(C)c(=O)n3C)c1C#N,-10,7,-2,7,122,/
O=C(Nc1ccc(N2CCOCC2)cc1)c1cc(-n2cnnc2)ccc1Cl,-15,-18,96*,6,92,-9
CC(=O)Nc1ccc(S(=O)(=O)NCCC(=O)Nc2ccc(C)cn2)cc1,-8,4,4,3,88,/
COc1cnc(-c2ccccn2)nc1Oc1ccc(Cl)c2ccccc12,37,40,53*,34,98,41*
Cc1ccc(N2C(=O)C(Cc3ccc(O)cc3)NC2=S)cc1C (stereo unspecified),19,17,9,10,104,/
CC(=O)Nc1cccc(NC(=O)CSc2nc(=O)n(Cc3ccccn3)c3c2CCC3)c1,8,8,97*,12,108,4
N/C(=N\NC(=O)c1ccccc1)c1cc2ccccc2oc1=O,-4,12,48*,28,102,17
